A short description of experiment [1]: qHTS for Inhibitors of the Functional Ribonucleoprotein Complex (vRNP) of Lassa (LASV) Arenavirus: LASV Primary Screen - GLuc reporter signal (AID 1347082; calls by dose curve; tested in HEK293 reporter line; also: nearly all actives have a fitted effect of over 60% in size). For orientation: In qHTS, concentration-response curves come from the screen itself.
A short description of experiment [2]: qHTS for Inhibitors of the Functional Ribonucleoprotein Complex (vRNP) of Lassa (LASV) Arenavirus: Viability assay - alamar blue signal for LASV Primary Screen (AID 1347083; calls by dose curve; tested in HEK293 reporter line; also: nearly all actives have a fitted effect of over 80% in size).
Experiment [3] in a line: qHTS for Inhibitors of the Functional Ribonucleoprotein Complex (vRNP) of Lymphocytic Choriomeningitis Arenaviruses (LCMV): Viability assay - alamar blue signal for LCMV Primary Screen (AID 1347085; calls by dose curve; tested in HEK293 reporter line; also: nearly all actives have a fitted effect of over 80% in size).
Experiment [4] addresses Nucleoprotein (Lymphocytic choriomeningitis virus (strain Armstrong)) (UniProt P09992). As to the kind of experiment: qHTS for Inhibitors of the Functional Ribonucleoprotein Complex (vRNP) of Lymphocytic Choriomeningitis Arenaviruses (LCMV): LCMV Primary Screen - GLuc reporter signal (AID 1347086). Also: nearly all actives have a fitted effect of over 70% in size.

Drawing on PubChem BioAssay (NCATS), this text covers Potency for 60 molecules.

Where “and” joins values, the source holds several entries; their conditions need not be identical. Identical values can stand only once. Inconclusive results are not listed. Calls of active or inactive are those of the source. Unless noted, calls follow the shape of the full dose curve.
Potency is read from the fitted curve at half-maximal effect.

Nucleoprotein (Lymphocytic choriomeningitis virus (strain Armstrong)), sequence (P09992 whole entry, looked up): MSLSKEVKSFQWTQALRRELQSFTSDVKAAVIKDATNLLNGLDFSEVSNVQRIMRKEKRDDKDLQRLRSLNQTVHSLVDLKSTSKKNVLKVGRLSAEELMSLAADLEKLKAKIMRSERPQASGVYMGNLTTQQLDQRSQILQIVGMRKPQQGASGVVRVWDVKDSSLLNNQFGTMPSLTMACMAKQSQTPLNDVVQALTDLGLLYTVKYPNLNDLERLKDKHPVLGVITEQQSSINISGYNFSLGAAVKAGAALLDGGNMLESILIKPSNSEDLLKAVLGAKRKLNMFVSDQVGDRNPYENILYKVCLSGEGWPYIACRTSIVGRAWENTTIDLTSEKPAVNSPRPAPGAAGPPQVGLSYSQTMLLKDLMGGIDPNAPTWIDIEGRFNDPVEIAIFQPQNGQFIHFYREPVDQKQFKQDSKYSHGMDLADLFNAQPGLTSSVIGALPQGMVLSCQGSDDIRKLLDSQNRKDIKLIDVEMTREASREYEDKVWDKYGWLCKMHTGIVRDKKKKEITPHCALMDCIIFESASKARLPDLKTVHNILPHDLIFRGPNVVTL

In the case of `CCCCN(CCCC)C(C(N)=O)c1ccc(OC)cc1` (stereo not given), the Potency result in experiment [1], in experiment [2], in experiment [3] and in experiment [4] was “inactive” in each case.
Take `COc1ccc(-c2cc(C(F)F)nn2-c2ccc(S(N)(=O)=O)cc2)cc1F`: the Potency result in experiment [1], in experiment [2], in experiment [3] and in experiment [4] was “inactive” in each case.
Turning to `Oc1c(Cl)cc(Cl)c2cccnc12`, the Potency entry in experiment [1], in experiment [2], in experiment [3] and in experiment [4] was “inactive” throughout.
On to `C/C=C/c1ccc(OC)cc1`, for which the Potency result in experiment [1], in experiment [2], in experiment [3] and in experiment [4] was “inactive” each time.
For the molecule `O=C1OC2(c3ccc(O)cc3Oc3cc(O)ccc32)c2ccccc21`, the Potency entry in experiment [1], in experiment [2], in experiment [3] and in experiment [4] was “inactive” in each case.
Take `O=C(NCC1CN(c2ccc(N3CCOCC3=O)cc2)C(=O)O1)c1ccc(Cl)s1` (stereo not given): the Potency entry in experiment [1], in experiment [2], in experiment [3] and in experiment [4] was “inactive” in each case.
For `COc1ccc2cc1Oc1ccc(cc1)C[C@H]1c3c(cc4c(c3Oc3cc5c(cc3OC)CCN(C)[C@@H]5C2)OCO4)CCN1C`, the Potency entry in experiment [1], in experiment [2], in experiment [3] and in experiment [4] was “inactive” each time.
Take `CCCOc1ccc(C(=O)OCCN(CC)CC)cc1N`: the Potency result in experiment [1], in experiment [2], in experiment [3] and in experiment [4] was “inactive” throughout.
Regarding `O=C1C(c2[nH]c3ccccc3c2O)=Nc2ccccc21`, the Potency entry in experiment [1], in experiment [2], in experiment [3] and in experiment [4] was “inactive” each time.
For the molecule `CCC(CC)(CC(=O)Nc1cccc(/C=C/c2nc(C3CCC3)cs2)c1)C(=O)O`, the Potency result in experiment [1], in experiment [2], in experiment [3] and in experiment [4] was “inactive” throughout.
With `COc1cc(OC)cc(OC)c1`, the Potency result in experiment [1], in experiment [2], in experiment [3] and in experiment [4] was “inactive” throughout.
As for `CC(C)OC(=O)C(C(=O)OC(C)C)=C1SC=CS1`, the Potency entry in experiment [1], in experiment [2], in experiment [3] and in experiment [4] was “inactive” throughout.
Turning to `CCCCCCCCCCCC[N+](C)(C)Cc1ccccc1`, the Potency entry in experiment [1], in experiment [2], in experiment [3] and in experiment [4] was “inactive” each time.
`Brc1c(NC2=NCCN2)ccc2nccnc12`: the Potency entry in experiment [1], in experiment [2], in experiment [3] and in experiment [4] was “inactive” in each case.
Regarding `CC(C)NCC(O)c1ccc2ccccc2c1` (stereo not given), the Potency entry in experiment [1], in experiment [2], in experiment [3] and in experiment [4] was “inactive” in each case.
In the case of `CC(=O)[C@@]1(O)CC[C@H]2[C@@H]3CCC4=CC(=O)CC[C@]4(C)[C@H]3CC[C@@]21C`, the Potency entry in experiment [1], in experiment [2], in experiment [3] and in experiment [4] was “inactive” each time.
As to `O=c1[nH]c(=O)c2ccccc2o1`, the Potency entry in experiment [1], in experiment [2], in experiment [3] and in experiment [4] was “inactive” in each case.
`O=C(Cn1ccnc1[N+](=O)[O-])NCCO`: the Potency result in experiment [1], in experiment [2], in experiment [3] and in experiment [4] was “inactive” in each case.
With `COc1cc(NS(=O)(=O)c2ccc(N)cc2)nc(OC)n1`, the Potency result in experiment [1], in experiment [2], in experiment [3] and in experiment [4] was “inactive” in each case.
Take `CC(C)C(=O)OCc1cccc(OC(=O)[C@@H]2N3C(=O)[C@@H](NC(=O)Cc4ccccc4)[C@H]3SC2(C)C)c1`: the Potency result in experiment [1], in experiment [2], in experiment [3] and in experiment [4] was “inactive” throughout.
Take `c1cc(CN2CCCCC2)cc(OCCCNc2nc3ccccc3s2)c1`: the Potency entry in experiment [1], in experiment [2], in experiment [3] and in experiment [4] was “inactive” in each case.
Take `NC(=O)C(=O)N/N=C/c1ccc([N+](=O)[O-])o1`: the Potency entry in experiment [1], in experiment [2], in experiment [3] and in experiment [4] was “inactive” in each case.
For the molecule `C/C(=N/NC(=O)c1ccncc1)C(=O)O`, the Potency entry in experiment [1], in experiment [2], in experiment [3] and in experiment [4] was “inactive” throughout.
`NC1(c2ccc(-c3nc4ccn5c(=O)[nH]nc5c4cc3-c3ccccc3)cc2)CCC1`: the Potency in experiment [1] is 19.3 µM (active); in experiment [2], 2.73 µM (active) and 5.62 µM (active); in experiment [3] it was 3.85 µM (active); in experiment [4], 3.06 µM (active).
As to `Nc1ccc(C(=O)NCC(=O)O)cc1`, the Potency result in experiment [1], in experiment [2], in experiment [3] and in experiment [4] was “inactive” throughout.
With `CCC(=O)O[C@]1(C(=O)COC)[C@@H](C)C[C@H]2[C@@H]3CCC4=CC(=O)C=C[C@]4(C)C3(F)[C@@H](O)C[C@@]21C` (stereo not given in full), the Potency result in experiment [1], in experiment [2], in experiment [3] and in experiment [4] was “inactive” each time.
In the case of `CCOC(=O)OCC/C(SC(=O)OCC)=C(\C)N(C=O)Cc1cnc(C)nc1N`, the Potency entry in experiment [1], in experiment [2], in experiment [3] and in experiment [4] was “inactive” throughout.
Consider `CCOC(=O)c1c(N)sc2c1CCN(Cc1ccccc1)C2`, for which the Potency entry in experiment [1], in experiment [2], in experiment [3] and in experiment [4] was “inactive” in each case.
Take `COc1ccc2c(c1)c(CC(=O)O)c(C)n2C(=O)c1ccc(Cl)cc1`: the Potency entry in experiment [1], in experiment [2], in experiment [3] and in experiment [4] was “inactive” each time.
Consider `C=CCOc1cc(Cl)ccc1C(=O)NCCN(CC)CC`, for which the Potency entry in experiment [1], in experiment [2], in experiment [3] and in experiment [4] was “inactive” throughout.
As to `CCN(CC)CCOc1ccc(Cc2ccccc2)cc1`, the Potency entry in experiment [1], in experiment [2], in experiment [3] and in experiment [4] was “inactive” throughout.
`CCCCC1C(=O)N(c2ccccc2)N(c2ccccc2)C1=O`: the Potency result in experiment [1], in experiment [2], in experiment [3] and in experiment [4] was “inactive” throughout.
For the molecule `COc1ccc2cc(C=O)ccc2c1`, the Potency result in experiment [1], in experiment [2], in experiment [3] and in experiment [4] was “inactive” in each case.
Regarding `CCOC(=O)C(C)(C)Oc1ccc(Cl)cc1`, the Potency result in experiment [1], in experiment [2], in experiment [3] and in experiment [4] was “inactive” throughout.
Regarding `CCn1ccnc1CC1COc2ccccc2O1` (stereo not given), the Potency entry in experiment [1], in experiment [2], in experiment [3] and in experiment [4] was “inactive” each time.
Turning to `CCCCCCc1ccc(O)cc1O`, the Potency result in experiment [1], in experiment [2], in experiment [3] and in experiment [4] was “inactive” throughout.
`CC(=O)Nc1cccc(O)c1`: the Potency result in experiment [1], in experiment [2], in experiment [3] and in experiment [4] was “inactive” throughout.
For the molecule `Clc1ccccc1-c1nc(-c2ccncc2)no1`, the Potency result in experiment [1], in experiment [2], in experiment [3] and in experiment [4] was “inactive” each time.
Take `CCC(=O)Oc1ccc2c(c1)CC[C@@H]1[C@@H]2CC[C@@]2(C)[C@H]1C[C@@H](OC(=O)CC)[C@@H]2OC(=O)CC`: the Potency result in experiment [1], in experiment [2], in experiment [3] and in experiment [4] was “inactive” each time.
As to `O=C(O)CNC(=O)c1ccccc1I`, the Potency result in experiment [1], in experiment [2], in experiment [3] and in experiment [4] was “inactive” throughout.
For the molecule `CC(C)NC(=O)c1ccc(C=O)cc1`, the Potency entry in experiment [1], in experiment [2], in experiment [3] and in experiment [4] was “inactive” throughout.
As for `Cc1cccc(N(C)C(=S)Oc2ccc3ccccc3c2)c1`, the Potency entry in experiment [1], in experiment [2], in experiment [3] and in experiment [4] was “inactive” in each case.
In the case of `c1ccc(CCNc2nc(-c3ccccc3)cs2)cc1`, the Potency entry in experiment [1], in experiment [2], in experiment [3] and in experiment [4] was “inactive” each time.
`O=C1CC2(CCCC2)CC(=O)N1CCCCN1CCN(c2ncccn2)CC1`: the Potency entry in experiment [1], in experiment [2], in experiment [3] and in experiment [4] was “inactive” in each case.
For `CCCCCC(N)=O`, the Potency entry in experiment [1], in experiment [2], in experiment [3] and in experiment [4] was “inactive” throughout.
As for `NCc1ccccc1Sc1ccccc1CO`, the Potency entry in experiment [1], in experiment [2], in experiment [3] and in experiment [4] was “inactive” throughout.
Turning to `CN1C(=O)CC(c2ccccc2)C1=O` (stereo not given), the Potency result in experiment [1], in experiment [2], in experiment [3] and in experiment [4] was “inactive” in each case.
As to `N[C@H]1CN(c2c(F)cc3c(=O)c(C(=O)O)cn(C4C[C@@H]4F)c3c2Cl)CC12CC2` (stereo not given in full), the Potency result in experiment [1], in experiment [2], in experiment [3] and in experiment [4] was “inactive” each time.
With `CCc1cc(Cl)c(OC)c(C(=O)NC[C@@H]2CCCN2CC)c1O`, the Potency entry in experiment [1], in experiment [2], in experiment [3] and in experiment [4] was “inactive” each time.
On to `COc1ccc(S(=O)(=O)N2c3ccc(Cl)cc3[C@@](O)(c3ccccc3Cl)[C@H]2C(=O)N2CCC[C@@H]2C(N)=O)cc1OC`, for which the Potency entry in experiment [1], in experiment [2], in experiment [3] and in experiment [4] was “inactive” each time.
For `CC(=O)N(CC(O)CN(C(C)=O)c1c(I)c(C(=O)NCC(O)CO)c(I)c(C(=O)NCC(O)CO)c1I)c1c(I)c(C(=O)NCC(O)CO)c(I)c(C(=O)NCC(O)CO)c1I` (stereo not given), the Potency entry in experiment [1], in experiment [2], in experiment [3] and in experiment [4] was “inactive” each time.
In the case of `C[C@H]1COc2c(C3(N)CC3)c(F)cc3c(=O)c(C(=O)O)cn1c23`, the Potency entry in experiment [1], in experiment [2], in experiment [3] and in experiment [4] was “inactive” throughout.
As for `CN(C)CCCSc1ccccc1NC(=O)/C=C/c1ccccc1`, the Potency entry in experiment [1], in experiment [2], in experiment [3] and in experiment [4] was “inactive” in each case.
In the case of `CC(O)COc1ccccc1` (stereo not given), the Potency result in experiment [1], in experiment [2], in experiment [3] and in experiment [4] was “inactive” each time.
`CCC(=O)c1ccc(O)cc1`: the Potency result in experiment [1], in experiment [2], in experiment [3] and in experiment [4] was “inactive” each time.
Regarding `Cc1ccc(=O)n(-c2ccccc2)c1`, the Potency result in experiment [1], in experiment [2], in experiment [3] and in experiment [4] was “inactive” in each case.
For the molecule `CC(=O)OCC(=O)[C@@]12N=C(C)O[C@@H]1C[C@H]1[C@@H]3CCC4=CC(=O)C=C[C@]4(C)[C@H]3[C@@H](O)C[C@@]12C`, the Potency entry in experiment [1], in experiment [2], in experiment [3] and in experiment [4] was “inactive” in each case.
`Clc1ccc2c(c1)CCc1cccnc1C2=C1CCNCC1`: the Potency result in experiment [1], in experiment [2], in experiment [3] and in experiment [4] was “inactive” each time.
Regarding `CCc1cccc2c3c([nH]c12)C(CC)(CC(=O)O)OCC3` (stereo not given), the Potency entry in experiment [1], in experiment [2], in experiment [3] and in experiment [4] was “inactive” throughout.
Regarding `Cc1ccc(C(C)OC(=O)C2(C)CCC(C(=O)O)C2(C)C)cc1` (stereo not given), the Potency entry in experiment [1], in experiment [2], in experiment [3] and in experiment [4] was “inactive” each time.
